Screens (PubChem BioAssay)
TexasRed autofl = Texas Red region autofluorescence; Compound fluorescence, Texas Red channel, 547/618 nm; hits give high values; max dye-equivalent concentration, M; 0.06% of 59,000 active; in the data active = max dye-equivalent concentration above about 10 nM; inconclusive = between about 1.1 nM and that limit
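Dye-equivalent concentrations come from scaling compound signal (ex 547, em 618 nm) to six Texas Red standard concentrations run on every plate, after 15 min room-temperature incubation in pH 8.0 Tris (100 mM).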
A647 autofl = compound fluoresces in the A647 spectral region. Compound fluorescence, A647 channel (570/671 nm), Tris buffer. max dye-equivalent concentration, M. 59,000 tested, under 10 active
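Tris 100 mM pH 8.0; cpd + A647 stds pin-transferred; 15 min RT; CCD imager, ex 570/em 671. Output = A647-equivalent conc. per cpd conc.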
Fluorescein fluor = compound autofluorescence in fluorescein spectral region; Compound autofluorescence, 480/540 nm, fluorescein-equivalent; hits give high values; max fluorescein-equivalent concentration, M; 0.91% of 59,000 active; in the data active = max fluorescein-equivalent concentration above about 10 nM; inconclusive = between about 1.1 nM and that limit
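Library compounds, added at multiple concentrations to pH 8.0 Tris buffer (100 mM), incubate 15 min at room temperature before CCD imaging at 480 nm excitation and 540 nm emission.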
Rhodamine autofl = compound fluoresces in the rhodamine spectral region. 0.05% of 59,000 active. Rhodamine-region fluorescence, 547/598 nm, Tris buffer; hits give high values. AID 594. max dye-equivalent concentration, M; in the data active = max dye-equivalent concentration above about 11 nM; inconclusive = between about 1.1 nM and that limit
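Intensities are converted to rhodamine-equivalent concentration using a six-point rhodamine standard on each plate. Compounds sit 15 min at room temperature in 100 mM Tris buffer, pH 8.0; read uses the 547/598 nm excitation/emission pair.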
A488 autofl = compound autofluorescence in A488 spectral region; AID 591; 0.1% of 59,000 active; compound autofluorescence, A488 spectral region, dye equivalency; Compound Type: qHTS ECL - MLSMR; max dye equivalency, M
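Autofluorescence read at ex 480/em 540 nm after 15 min RT in 100 mM Tris pH 8.0; compound signal normalized to A488 standard series on each plate, reported as dye-equivalent concentration at each test concentration.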
Resorufin autofl = compounds fluorescent in resorufin spectral region; Compound fluorescence, resorufin region 547/598 nm, buffer; hits give high values; max dye-equivalent concentration, M; 0.04% of 59,000 active
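Compounds in 100 mM Tris buffer, pH 8.0, incubated 15 min at room temperature, then read with 547 nm excitation and 598 nm emission filters. Fluorescence was converted to dye-equivalent concentration using an on-plate six-point resorufin standard curve.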
Large screens that a line does not name were inactive; ! = not confirmed by another sample. This is a sample that favours compounds with a hit; in the whole collection about 0.9% have one here. Unless noted, the rule behind the calls is not given here.

COc1ccc2nc(N3CCCC3)c(C#N)cc2c1	Fluorescein fluor 7.2e-08M, A488 autofl inconclusive
CN1C2C=C3C(C#N)=C(N)C(C#N)(C#N)[C@@H](c4ccsc4)[C@@H]3C1CC2 (stereo not given in full)	TexasRed autofl inconclusive
O=C(Cn1cc(C(=O)COc2ccccc2)c2ccccc21)NCc1ccco1	Fluorescein fluor 1.5e-08M
CCOC(=O)c1ccc(CC(=O)c2oc3cc(O)ccc3c2C)o1	TexasRed autofl inconclusive, Fluorescein fluor 2.3e-08M
Cc1ccc(C2NC(=O)c3ccccc3N2)s1 (stereo not given)	TexasRed autofl inconclusive
CN1CC=C2C(C#N)=C(N)C(C#N)(C#N)[C@H](c3cccc(Cl)c3)C2C1 (stereo not given in full)	TexasRed autofl inconclusive, Fluorescein fluor 4.1e-08M, A488 autofl inconclusive
COc1ccc(NC(=O)CCN2CCCCCC2)c(OC)c1	none
Cn1cnnc1Sc1nc2ccccc2nc1NS(=O)(=O)c1ccccc1	Fluorescein fluor inconclusive
CN(C)C1NC(=O)c2cc(-c3ccccc3)sc2N1 (stereo not given)	TexasRed autofl inconclusive, Fluorescein fluor inconclusive
CC(C)(C)c1nc2ccccc2c2nnc(SCC(=O)NCc3ccco3)n12	none
CCN(CC)c1ccc2cc(C(=O)Nc3ccc(-n4cnnn4)c(OC)c3)c(=O)oc2c1	Fluorescein fluor 6.7e-07M, A488 autofl 3.4e-08M
CC(=O)c1c(C)[nH]c(C(=O)N2CCCCCC2)c1C	none
CN(C)CCCOc1nn(Cc2ccccc2)c2ccccc12	Fluorescein fluor 1.9e-08M
CCOC(=O)N1CC=C2C(C#N)=C(N)C(C#N)(C#N)[C@H](c3ccc(OC(C)C)c(OCC)c3)[C@H]2C1	none
CN1CC=C2C(C#N)=C(N)C(C#N)(C#N)C(CCc3ccccc3)C2C1 (stereo not given)	TexasRed autofl inconclusive, Fluorescein fluor 4.3e-08M, A488 autofl inconclusive
Cc1sc2nc(CSc3nc4ccccc4c(=O)n3CCCN3CCOCC3)[nH]c(=O)c2c1C	Fluorescein fluor 3.4e-08M, A488 autofl inconclusive
CN1CCc2c(sc3c2C(=O)NC(c2cccs2)N3)C1 (stereo not given)	TexasRed autofl inconclusive, Fluorescein fluor 1.8e-08M
COc1ccc2[nH]cc(CCNc3ncncc3-c3c(C)noc3C)c2c1	Fluorescein fluor inconclusive
O=C(Nc1ccccc1)N1CCCC2(CCN(C(=O)c3cc(C(F)(F)F)cc(C(F)(F)F)c3)CC2)C1	none
CN1[C@@H]2CC[C@H]1CC(OC(=O)[C@@H](CO)c1ccccc1)C2 (stereo not given in full)	TexasRed autofl inconclusive, Fluorescein fluor 3e-08M!
COC(=O)N1CCC2(CCN(C(=O)Nc3ccc(OC)cc3)CC2)CC1	Fluorescein fluor 1.5e-08M
COc1cccc(=O)c2c(C)oc(C)c12	Fluorescein fluor 7.1e-08M, A488 autofl inconclusive
O=C1NC(=O)[C@@H]2C3c4ccccc4C=CN3[C@H](C(=O)c3cccs3)[C@H]12 (stereo not given in full)	Fluorescein fluor 2.4e-08M
O=C1c2ccccc2-c2n[nH]c3cccc1c23	Fluorescein fluor 4.7e-08M, A488 autofl inconclusive
CC(C)C1Cc2c(C#N)c(N)sc(=S)c2CO1 (stereo not given)	Fluorescein fluor 1.3e-08M
COc1ccc(CNC(=O)c2cc3c(=O)n4ccccc4nc3n(Cc3ccco3)c2=N)cc1	Fluorescein fluor 1.9e-08M
Cn1cccc1C(=O)N1CCC[C@@]2(CCN(c3ccccc3)C2)C1	Fluorescein fluor 1.1e-08M
COCCN(CCOC)C(=O)c1c[nH]c2ccc(S(=O)(=O)N(C)c3ccc(F)cc3)cc2c1=O	Fluorescein fluor inconclusive
CCOC(=O)N1CC=C2C(C#N)=C(N)C(C#N)(C#N)[C@H](c3ccccc3OCC)[C@H]2C1	TexasRed autofl inconclusive, Fluorescein fluor inconclusive
CCOC(=O)N1CC=C2C(C#N)=C(N)C(C#N)(C#N)[C@H](c3ccsc3)[C@H]2C1	TexasRed autofl inconclusive, Fluorescein fluor inconclusive
COc1ccc(Cl)cc1NC(=O)CN1C(=O)CSC1=O	none
CCc1nnc(NC(=O)C2CCCN(c3nc4ccccc4s3)C2)s1 (stereo not given)	Fluorescein fluor inconclusive
Cc1nccn1-c1c2c(c(C#N)c3nc4ccccc4n13)CCCC2	TexasRed autofl inconclusive, Fluorescein fluor 1.4e-08M
CCOC(=O)c1ccc2[nH]cc(C(C)=O)c(=O)c2c1	Fluorescein fluor 2.2e-08M
O=C(c1cnn2c(C(F)(F)F)cc(-c3ccc4c(c3)OCO4)nc12)N1CCCCC1	none
O=c1cc(N2CCc3ccccc3C2)[nH]c(=O)n1C1CCCCC1	TexasRed autofl inconclusive, Fluorescein fluor inconclusive
COc1cc(C(=O)N(CCc2ccccc2)C2CC3CCC(C2)N3C)cc(OC)c1OC (stereo not given)	TexasRed autofl inconclusive
O=C(Nc1ccc2c(c1)OCO2)C1CCCN(c2nc3ccccc3s2)C1 (stereo not given)	TexasRed autofl 2.6e-08M, Fluorescein fluor inconclusive, Rhodamine autofl 1.2e-08M, Resorufin autofl inconclusive
Cc1cccc(CN2CCN([C@@H](c3ccccc3)c3ccc(Cl)cc3)CC2)c1	Fluorescein fluor inconclusive
O=C(Nc1ccccn1)NC12CC3CC(CC(C3)C1)C2	none
Cc1onc(-c2ccccc2Cl)c1C(=O)Nc1cc(=O)n(C)c(=O)n1C	none
O=C(NC12CC3CC(CC(C3)C1)C2)c1cnccn1	TexasRed autofl inconclusive, Fluorescein fluor 1.1e-08M
Cn1nnc(NCc2cc(Br)ccc2OCc2cccs2)n1	Fluorescein fluor inconclusive
Cc1oc(C)c2c(=O)ccc3c(c12)OC(N)=C(C#N)C3c1ccccc1Cl (stereo not given)	Fluorescein fluor 1.5e-08M
Cc1sccc1C1C(C#N)=C(N)SC(N)=C1C#N	Fluorescein fluor 1.2e-08M
CC(=O)Nc1ccc(S(=O)(=O)Nc2nc3ccccc3nc2Sc2nncn2C)cc1	Fluorescein fluor 1.4e-08M
COc1cccc(C2C3CN(C)CC=C3C(C#N)=C(N)C2(C#N)C#N)c1OC (stereo not given)	Fluorescein fluor 5.2e-08M, A488 autofl inconclusive
CCCCc1cc(=O)oc2c(CN(C)C)c(O)ccc12	Fluorescein fluor inconclusive
Cn1ccnc1Sc1nc2ccccc2nc1NS(=O)(=O)c1ccccc1	Fluorescein fluor 1.1e-08M
CN(C)c1ccc(/C=N/n2ncc3ccccc32)cc1	none
CC(=O)N1CCC2(CCCN(c3ccncc3)C2)CC1	none
COCCn1c(=O)c(-c2ccc(OC)cc2)nc2cnc(Nc3cccc(OC)c3)nc21	Fluorescein fluor 1e-08M
Nc1nonc1C(=O)NCCN=Cc1cc(Cc2ccccc2)cc(Br)c1O	Fluorescein fluor 2e-08M
N#C/C(C(=O)Oc1ccccc1)=C1\C=CC=CN1	TexasRed autofl inconclusive, Fluorescein fluor inconclusive
Cc1cc(C)c(/C=C2/C(=O)Nc3ccccc32)[nH]1	Fluorescein fluor 2.3e-08M, Rhodamine autofl inconclusive
